For this assay, the system named is HL-60(TB) leukemia. The assay can be described thus: NCI-60 one-dose screen, 48 h (100 = growth as untreated, 0 = no growth, -100 = all killed). To be noted: 10 µM unless noted.

The panel holds about 83,000 compounds, 20% with a hit somewhere; the sample as a whole holds those more often.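 Assay: single dose, 48 h. Readout: percent growth (0 = no net growth; negative = cell death). Active: <10.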 Unmarked numbers belong to inactive results. Active and inactive are the calls of the source.

Turning to `C/C(=N\Nc1ccccc1)c1ccc(NC2=CC(=O)c3ccccc3C2=O)cc1`, the growth is 80.6%. Then `COc1ccc(S(=O)(=O)N2CCN(c3cc4c(cc3F)c(=O)c(C(=O)O)cn4C3CC3)CC2)c(OC)c1`, with 87.1%; and `CCCCCCCCCCCCCCCCCC(=O)Nc1ccc(O)cc1`, with 5.77% (active); and `COc1cccc(/C=C2\C=C(c3ccccc3)N(Cc3ccccc3)C2=O)c1`, with 90.7%. The value for `C=CCN1C(=O)/C(=c2\sc3n(c2=O)C2C(NN=3)N(CC)C(=O)N2CC)c2ccccc21` (centres undefined) was -17.4% (active); that for `N#Cc1c(NC(=O)NCc2ccccc2)sc2c1CCCCC2` was -8.46% (active); that for `CCn1c(SC/C(=N/O)c2ccccc2)nnc1-c1ccccc1` was 103%. Then `CCOC(=O)c1c[nH]n2c(=S)ncnc12`, with 91.2%; and `COc1cc(C2=N/C(=C\c3cc4ccccc4nc3Oc3ccccc3)C(=O)N2C(=N)N)cc(OC)c1OC`, with 77.2%. As for `CCCCCCCCCCN1CCC(N2CCCCC2)CC1`, the growth is -57.7% (active). `COc1ccc(C2CC(=O)c3c(O)c(OC)c(OC)c(OC)c3O2)c(O)c1` (centres undefined): the growth is 2.26% (active). The value for `O=C(N=Nc1c(O)[nH]c2ccccc12)Nc1ccccc1Cl` was 78.3%. The value for `CCN(CC)CCOC(=O)C(c1ccccc1)(c1ccccc1)C(C)C` was 91.8%; that for `Cc1nc(Nc2nc3ccccc3o2)nc(-c2cccc([N+](=O)[O-])c2)c1C(=O)Nc1ccc(F)c(Cl)c1` was -22.1% (active).

As to `Cc1cc(Oc2ccccc2)ccc1Nc1ncnc2ccc(-c3cnc(Cl)c(NS(C)(=O)=O)c3)cc12`, the growth was 30.3%. Then `CCN1CCN(CC(=O)Nc2nc3ccc(NCc4ccc(Cl)cc4)cc3s2)CC1`, with 29%.

Turning to `O=C1C=CC(=CC=C2C=CN(CCCCCCCCCCCO)C=C2)C=C1`, the growth was 4.05% (active). On to `CCn1cc(C(=O)N/N=C/c2ccc(Br)cc2)c(=O)c2cc(F)c(N3CCNC(C)C3)c(F)c21` (centres undefined), for which the growth is 48.7%. Then `COc1cc(-c2cc(C(=O)Nc3nc4ccccc4s3)nc3cc(-c4ccccc4)nn23)cc(OC)c1OC`, with 48.3%; and `CCN(C(=O)CN1CCN(c2cc3c(cc2F)c(=O)c(C(=O)O)cn3CC)CC1)c1nc(-c2ccccc2)cs1`, with -39.2% (active); and `O=C1/C(=C/c2ccc(OCCCOc3ccc(Cl)cc3)cc2)N=C2SCCCN12`, with 93%.

Regarding `CN(C)CCCn1c2nc(=O)[nH]c(=O)c-2nc2cc(Cl)c(Cl)cc21`, the growth is 76%. The value for `CN(C)Cc1cccs1` was 104%. The value for `c1cnc2[nH]cc(-c3csc(-c4cn(CCCN5CCCCC5)c5ccccc45)n3)c2c1` was -2.66% (active); that for `COc1ccc(/C=C(\C#N)n2nnc3ccc(Cl)cc32)cc1` was 86.6%. The value for `Brc1ccccc1Nc1ccc2nnc(-c3ccncc3)n2n1` was 96.4%; that for `CC1(C)NCCC[C@]2(C)[C@H]3CC(=O)[C@H]4[C@@H]5C[C@](C)(CO)CC[C@]5(C)CC[C@@]4(C)[C@]3(C)CC[C@@H]12` was 102%. Regarding `C#CCOc1nc(C)cc(C)c1C#N`, the growth was 89.5%. The value for `C1CCN(c2nc(N3CCCCC3)nc(N3CCOCC3)n2)CC1` was 112%.

(Values after PubChem BioAssay (NCI).)
